This passage reports outcome and AC50 results from PubChem BioAssay (EPA / NIEHS).

For one assay, the target named is PGR (gene 5241) (UniProt P06401). Briefly: NVS_NR_hPR: NovaScreen (NVS) Nuclear Receptor Binding Assay for human Progestron Receptor (PR) (AID 2283360).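 Note: active means loss of bound radioligand signal versus DMSO baseline.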 An outline of the steps:
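T47D-derived receptor preparation, cell-free, with tritiated or iodinated radioligand displacement measured by scintillation 18 h post-dosing. Single 25 uM duplicate screen, then concentration series; signal loss relative to DMSO.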

Assay [1] deals with Glucocorticoid receptor (Homo sapiens) (UniProt P04150). Briefly: NVS_NR_hGR: NovaScreen (NVS) Nuclear Receptor Binding Assay for human Glucocorticoid Receptor (GR) (AID 2283363).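 For AC50: activity is loss of specific radioligand binding signal relative to DMSO.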 An outline of the steps:
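Competitive displacement of a labelled ligand was measured on cell-free receptor preparations after 16 h exposure. Initial testing used 25 uM in duplicate with plate controls; confirmed actives went into concentration series.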

For assay [2], the system named is guinea pig Dopamine Transporter (DAT), gene 100714898. Nature of the assay: NVS_TR_gDAT: NovaScreen (NVS) Transporter Assay for guinea pig Dopamine Transporter (DAT) (AID 2283369).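 Note: active compounds lower bound radioligand signal relative to DMSO.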 In a few lines:
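Cell-free striatal membrane prep (guinea pig), 2 h exposure, filtration + scintillation readout of radioligand binding. Single-point 25 uM duplicate; actives rerun singleton, top conc 50 uM.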

The target in assay [3] is human Serotonin Transporter (SERT), SLC6A4 (gene 6532) (UniProt P31645). Briefly: NVS_TR_hSERT: NovaScreen (NVS) Transporter Assay for human Serotonin Transporter (SERT) (AID 2283372). An outline of the steps:
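Radioligand binding to native SERT in human platelet membranes, read by filter-based scintillation counting 1 h after dosing. Primary screen in duplicate at 25 uM; actives followed up in concentration series; loss of signal versus DMSO baseline.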

The test system of assay [4] is rat Norepinephrine Transporter (NET), gene 83511. Briefly: NVS_TR_rNET: NovaScreen (NVS) Transporter Assay for rat Norepinephrine Transporter (NET) (AID 2283373). In a few lines: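 Rat forebrain membranes; radioligand binding measured by filter-based scintillation counting 1 hour after dosing. Loss of specific binding versus DMSO baseline scored; primary screen in duplicate at 25 uM, actives followed up in concentration series.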

Assay [5] addresses human Dopamine Transporter (DAT), SLC6A3 (gene 6531) (UniProt Q01959). Briefly: NVS_TR_hDAT: NovaScreen (NVS) Transporter Assay for human Dopamine Transporter (DAT) (AID 2283374).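 Note: activity means loss of bound radioligand signal relative to DMSO.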 An outline of the steps:
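Test chemicals were first screened in duplicate at 25 uM, with actives retested as concentration series. Displacement of a specific radioligand from cell-free human dopamine transporter was measured after 1 h by filtration and scintillation counting.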

Assay [6] concerns the target human Norepinephrine Transporter (NET), SLC6A2 (gene 6530) (UniProt P23975). Nature of the assay: NVS_TR_hNET: NovaScreen (NVS) Transporter Assay for human Norepinephrine Transporter (NET) (AID 2283377).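 Note: cell-free membrane protein extracted from CHO cells expressing human NET; displacement of radioligand from human NET seen as loss of scintillation signal.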 In a few lines:
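Scintillation counts of filter-retained radioligand served as the readout, taken 1 h post-dosing in a cell-free CHO-derived system. Test chemicals ran first at 25 uM in duplicate; confirmed hits were retested across concentrations.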

Assay [7] concerns the target mouse Estrogen Receptor alpha (Era), Esr1 (gene 13982) (UniProt P19785). Briefly: NVS_NR_mERa: NovaScreen (NVS) Nuclear Receptor Binding Assay for mouse Estrogen Receptor alpha (Era) (AID 2283378).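 Note: hit means loss of bound radioligand signal relative to DMSO.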 In a few lines: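 Filter scintillation counts of bound radioligand, measured 18 h post-dose, gave the readout; decreased signal relative to DMSO controls indicated displacement from mouse Era. Primary screen ran in duplicate at 25 uM; active chemicals were retested across concentrations.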

In assay [8] the target is Estrogen receptor (Homo sapiens) (UniProt P03372). Nature of the assay: OT_ERa_GFPERaERE_0480: Odyssey Thera (OT) 8-hour HeLa Transcription Induction Assay for Estrogen Receptor (AID 2283381; active = hit-call score of the fitted dose curve at least 0.9, where 1 is the maximum; inactive = score below 0.9). In a few lines: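 Fluorescent reporter signal, imaged by microscopy and scored with image-analysis algorithms, was taken 8 h after chemical dosing of HeLa cells; activity was fitted upward relative to DMSO.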

The target is the same in assay [9]. Nature of the assay: OT_ERa_GFPERaERE_0120: Odyssey Thera (OT) 2-hour HeLa Transcription Induction Assay for Estrogen Receptor (AID 2283382). An outline of the steps: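 HeLa, 384-well, 2 h chemical exposure; GFP reporter induction (ERE), fluorescence microscopy; high content image analysis; positive fitting direction vs DMSO.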
In assay [10] the target is Bile acid receptor (Homo sapiens) (UniProt Q96RI1). Nature of the assay: OT_FXR_FXRSRC1_0480: Odyssey Thera (OT) 8-hour HEK293T Protein-Complementation Assay for Farnesoid X receptor/SRC-1 Co-activator (AID 2283383). An outline of the steps:
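Human kidney HEK293T cells carried FXR/SRC-1 fragment-complementation constructs. Compounds were added and incubated 8 h. Reporter reassembly upon receptor–co-activator interaction was then quantified by fluorescence, with curves fitted in the positive direction relative to DMSO.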

The target in assay [11] is Retinoic acid receptor alpha (Homo sapiens) (UniProt P10276). Briefly: NVS_NR_hRARa_Agonist: NovaScreen (NVS) Nuclear Receptor Binding Assay for human Retinoic Acid Alpha Receptor Agonism (RAR) (AID 2283361). In a few lines:
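Readout is time-resolved fluorescence resonance energy transfer after a 2 h exposure of cell-free extracted receptor protein. Initial testing used 25 uM in duplicate, with concentration-response follow-up for active chemicals.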

The target of assay [12] is Estrogen receptor beta (Homo sapiens) (UniProt Q92731). Nature of the assay: OT_ER_ERbERb_1440: Odyssey Thera (OT) 24-hour HEK293T Protein-Complementation Assay for Estrogen Receptor-beta/-beta Homodimer (AID 2283380).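 Note: fluorescence gain from ER beta LBD homodimer complementation read by laser scanning cytometry; scored as signal increase over DMSO baseline for both agonists and antagonists.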 An outline of the steps: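 Fluorescence increase, nuclear for agonists or whole-cell for antagonists, relative to DMSO vehicle, quantified by laser scanning cytometer after fixation and Draq5 staining. Readout from 24 h treatment of HEK293T cells carrying complementation-paired ER beta LBD (aa 310-547).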
Chain of Estrogen receptor beta (Homo sapiens) (Q92731 whole entry, looked up, the tested form may be a part): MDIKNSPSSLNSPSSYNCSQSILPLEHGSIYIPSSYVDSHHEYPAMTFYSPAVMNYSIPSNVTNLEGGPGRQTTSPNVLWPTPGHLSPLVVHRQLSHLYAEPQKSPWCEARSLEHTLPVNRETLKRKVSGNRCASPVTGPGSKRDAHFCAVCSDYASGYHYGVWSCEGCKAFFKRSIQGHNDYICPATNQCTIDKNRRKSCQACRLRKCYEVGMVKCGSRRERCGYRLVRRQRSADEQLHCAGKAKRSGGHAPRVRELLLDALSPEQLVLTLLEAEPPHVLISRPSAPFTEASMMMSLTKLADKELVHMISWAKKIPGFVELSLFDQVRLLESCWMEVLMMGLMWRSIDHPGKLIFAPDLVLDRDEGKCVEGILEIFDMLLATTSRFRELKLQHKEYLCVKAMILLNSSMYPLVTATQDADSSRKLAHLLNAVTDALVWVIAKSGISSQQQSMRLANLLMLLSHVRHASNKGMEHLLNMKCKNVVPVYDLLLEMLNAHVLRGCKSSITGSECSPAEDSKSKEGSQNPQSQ

Assay [13] has as its target human Peroxisome Proliferator-activated Receptor alpha (PPARa), PPARA (gene 5465) (UniProt Q07869). Nature of the assay: NVS_NR_hPPARa: NovaScreen (NVS) Nuclear Receptor Binding Assay for human Peroxisome Proliferator-activated Receptor alpha (PPARa) (AID 2283359).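 Note: activity means loss of TR-FRET signal versus DMSO baseline.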 In a few lines: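 Chemicals were first screened in duplicate at 25 uM, and active ones were retested across concentration series. Binding was monitored by TR-FRET one hour after dosing, with decreased signal against DMSO counted as activity.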

For assay [14], the target named is Nuclear receptor subfamily 1 group I member 2 (Homo sapiens) (UniProt O75469). Briefly: NVS_NR_hPXR: NovaScreen (NVS) Nuclear Receptor Binding Assay for human Pregnane X Receptor (PXR) (AID 2283365).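 Note: a drop in FRET signal versus DMSO baseline means the compound binds.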 An outline of the steps:
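TR-FRET signal read at 2 h in a cell-free human PXR binding format. DMSO served as negative control and baseline; activity scored as signal loss. Single-concentration duplicate screen (25 uM), then concentration-response follow-up.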

For assay [15], the target named is Peroxisome proliferator-activated receptor gamma (Homo sapiens) (UniProt P37231). Nature of the assay: NVS_NR_hPPARg: NovaScreen (NVS) Nuclear Receptor Binding Assay for human Peroxisome Proliferator-activated Receptor gamma (PPARg) (AID 2283370). In a few lines:
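FP read-out, 2 h post-dose, cell-free extracted receptor protein. Signal loss vs DMSO negative control = binding activity. Single-conc duplicate HTS at 25 uM; concentration-response follow-up for actives.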

Assay [16] deals with rat Androgen Receptor (AR), Ar (gene 24208) (UniProt P15207). Briefly: NVS_NR_rAR: NovaScreen (NVS) Nuclear Receptor Binding Assay for rat Androgen Receptor (AR) (AID 2283366). An outline of the steps:
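Cell-free radioligand binding on extracts of prostate from testosterone-pretreated rats, read by filter-based scintillation counting 18 h after dosing. Loss of bound signal fitted positively versus DMSO; primary screen in duplicate at 25 uM, actives followed up in concentration series.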

Molecules are shown by their SMILES. “And” between values parts separate entries of the source, which are not always exact repeats. Equal entries are not always repeated. Inconclusive results are not listed. The source made the active and inactive calls. Rule for the calls, unless noted: active = hit-call score of the fitted dose curve at least 0.9, where 1 is the maximum; inconclusive = response in the unintended direction; inactive = score below 0.9.

Chain of Bile acid receptor (Homo sapiens) (Q96RI1 whole entry, looked up, the tested form may be a part): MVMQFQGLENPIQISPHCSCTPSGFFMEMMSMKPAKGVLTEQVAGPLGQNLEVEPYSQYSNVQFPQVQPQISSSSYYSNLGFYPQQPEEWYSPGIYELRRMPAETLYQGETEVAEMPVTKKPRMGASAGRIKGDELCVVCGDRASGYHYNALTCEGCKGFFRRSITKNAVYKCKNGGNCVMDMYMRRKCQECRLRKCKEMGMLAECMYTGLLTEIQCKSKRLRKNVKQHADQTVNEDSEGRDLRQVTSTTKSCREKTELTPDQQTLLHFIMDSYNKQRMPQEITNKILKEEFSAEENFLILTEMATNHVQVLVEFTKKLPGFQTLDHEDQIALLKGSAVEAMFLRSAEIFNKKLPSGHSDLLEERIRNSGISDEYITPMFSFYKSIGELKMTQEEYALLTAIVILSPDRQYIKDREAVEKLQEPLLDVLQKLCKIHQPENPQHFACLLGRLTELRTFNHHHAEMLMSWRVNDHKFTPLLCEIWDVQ
Chain of rat Androgen Receptor (AR), Ar (gene 24208) (P15207 whole entry, looked up): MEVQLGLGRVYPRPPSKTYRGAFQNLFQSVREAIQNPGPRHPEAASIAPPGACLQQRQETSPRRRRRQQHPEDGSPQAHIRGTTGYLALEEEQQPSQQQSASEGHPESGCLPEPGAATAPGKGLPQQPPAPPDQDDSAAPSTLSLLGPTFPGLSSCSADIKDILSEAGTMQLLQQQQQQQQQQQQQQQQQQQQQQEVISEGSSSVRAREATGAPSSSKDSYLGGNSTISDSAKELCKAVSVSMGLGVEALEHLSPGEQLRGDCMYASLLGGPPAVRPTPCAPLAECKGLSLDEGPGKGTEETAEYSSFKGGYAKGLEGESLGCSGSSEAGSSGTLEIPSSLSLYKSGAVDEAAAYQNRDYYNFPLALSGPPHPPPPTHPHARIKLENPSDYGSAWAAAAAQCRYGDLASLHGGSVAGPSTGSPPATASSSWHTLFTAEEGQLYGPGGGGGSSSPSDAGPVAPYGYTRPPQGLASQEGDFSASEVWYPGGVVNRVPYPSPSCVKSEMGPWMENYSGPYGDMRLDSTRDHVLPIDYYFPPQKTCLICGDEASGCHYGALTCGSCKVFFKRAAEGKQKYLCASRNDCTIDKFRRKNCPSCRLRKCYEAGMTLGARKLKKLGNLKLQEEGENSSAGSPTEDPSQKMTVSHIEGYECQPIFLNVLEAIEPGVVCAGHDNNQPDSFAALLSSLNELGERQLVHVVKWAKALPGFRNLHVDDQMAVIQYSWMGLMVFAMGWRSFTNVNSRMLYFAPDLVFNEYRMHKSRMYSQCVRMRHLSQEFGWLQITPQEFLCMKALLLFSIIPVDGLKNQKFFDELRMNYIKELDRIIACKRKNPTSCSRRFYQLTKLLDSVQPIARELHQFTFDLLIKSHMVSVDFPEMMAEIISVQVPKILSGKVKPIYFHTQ
Chain of human Peroxisome Proliferator-activated Receptor alpha (PPARa), PPARA (gene 5465) (Q07869 whole entry, looked up): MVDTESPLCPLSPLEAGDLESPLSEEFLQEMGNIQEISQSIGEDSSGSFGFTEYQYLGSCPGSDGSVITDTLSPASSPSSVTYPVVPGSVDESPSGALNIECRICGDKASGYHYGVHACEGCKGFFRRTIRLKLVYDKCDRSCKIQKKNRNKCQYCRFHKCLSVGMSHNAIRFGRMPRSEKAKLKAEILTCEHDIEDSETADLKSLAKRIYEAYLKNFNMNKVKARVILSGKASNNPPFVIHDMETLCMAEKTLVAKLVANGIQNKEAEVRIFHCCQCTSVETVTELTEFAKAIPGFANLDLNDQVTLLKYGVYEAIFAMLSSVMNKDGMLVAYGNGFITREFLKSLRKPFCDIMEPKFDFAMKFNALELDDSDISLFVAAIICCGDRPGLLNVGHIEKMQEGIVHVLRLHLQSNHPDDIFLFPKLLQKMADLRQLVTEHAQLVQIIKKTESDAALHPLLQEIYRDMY
Chain of Peroxisome proliferator-activated receptor gamma (Homo sapiens) (P37231 whole entry, looked up): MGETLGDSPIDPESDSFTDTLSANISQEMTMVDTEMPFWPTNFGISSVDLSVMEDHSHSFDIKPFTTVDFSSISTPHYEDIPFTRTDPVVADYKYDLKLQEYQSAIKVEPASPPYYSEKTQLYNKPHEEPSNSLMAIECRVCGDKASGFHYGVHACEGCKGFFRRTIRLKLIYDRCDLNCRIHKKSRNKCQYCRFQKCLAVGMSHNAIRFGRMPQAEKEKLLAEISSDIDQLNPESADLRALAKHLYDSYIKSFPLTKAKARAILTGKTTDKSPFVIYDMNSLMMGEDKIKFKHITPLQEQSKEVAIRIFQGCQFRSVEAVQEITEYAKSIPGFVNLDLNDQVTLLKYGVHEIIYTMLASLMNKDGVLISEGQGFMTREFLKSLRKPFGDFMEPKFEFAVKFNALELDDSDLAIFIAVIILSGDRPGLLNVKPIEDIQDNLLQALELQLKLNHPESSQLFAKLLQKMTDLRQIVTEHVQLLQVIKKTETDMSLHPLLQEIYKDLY
Chain of PGR (gene 5241) (P06401 whole entry, looked up): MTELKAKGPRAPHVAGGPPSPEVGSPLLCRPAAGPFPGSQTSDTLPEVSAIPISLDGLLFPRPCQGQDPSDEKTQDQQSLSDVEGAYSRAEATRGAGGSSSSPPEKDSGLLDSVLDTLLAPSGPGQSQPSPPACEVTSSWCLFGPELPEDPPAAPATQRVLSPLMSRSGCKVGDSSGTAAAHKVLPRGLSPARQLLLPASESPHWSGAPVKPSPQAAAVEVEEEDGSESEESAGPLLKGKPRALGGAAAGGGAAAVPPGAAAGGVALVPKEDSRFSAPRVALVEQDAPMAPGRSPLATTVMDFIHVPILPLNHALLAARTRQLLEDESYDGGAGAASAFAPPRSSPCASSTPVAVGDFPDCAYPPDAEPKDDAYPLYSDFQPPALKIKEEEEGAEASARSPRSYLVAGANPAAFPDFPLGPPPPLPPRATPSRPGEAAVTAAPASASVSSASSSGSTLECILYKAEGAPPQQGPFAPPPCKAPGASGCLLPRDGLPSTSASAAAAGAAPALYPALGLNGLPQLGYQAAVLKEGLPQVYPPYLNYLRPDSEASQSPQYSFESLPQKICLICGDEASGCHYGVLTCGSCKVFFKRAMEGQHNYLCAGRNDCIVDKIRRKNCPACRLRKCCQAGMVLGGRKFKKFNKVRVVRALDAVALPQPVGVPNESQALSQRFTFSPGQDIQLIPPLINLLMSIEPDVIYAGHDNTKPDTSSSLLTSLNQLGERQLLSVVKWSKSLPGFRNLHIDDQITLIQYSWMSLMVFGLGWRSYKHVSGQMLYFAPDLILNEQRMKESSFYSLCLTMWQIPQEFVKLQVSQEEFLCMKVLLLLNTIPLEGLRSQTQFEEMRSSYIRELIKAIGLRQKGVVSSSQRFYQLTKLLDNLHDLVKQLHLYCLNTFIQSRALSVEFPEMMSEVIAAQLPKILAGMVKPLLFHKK
Chain of Glucocorticoid receptor (Homo sapiens) (P04150 whole entry, looked up): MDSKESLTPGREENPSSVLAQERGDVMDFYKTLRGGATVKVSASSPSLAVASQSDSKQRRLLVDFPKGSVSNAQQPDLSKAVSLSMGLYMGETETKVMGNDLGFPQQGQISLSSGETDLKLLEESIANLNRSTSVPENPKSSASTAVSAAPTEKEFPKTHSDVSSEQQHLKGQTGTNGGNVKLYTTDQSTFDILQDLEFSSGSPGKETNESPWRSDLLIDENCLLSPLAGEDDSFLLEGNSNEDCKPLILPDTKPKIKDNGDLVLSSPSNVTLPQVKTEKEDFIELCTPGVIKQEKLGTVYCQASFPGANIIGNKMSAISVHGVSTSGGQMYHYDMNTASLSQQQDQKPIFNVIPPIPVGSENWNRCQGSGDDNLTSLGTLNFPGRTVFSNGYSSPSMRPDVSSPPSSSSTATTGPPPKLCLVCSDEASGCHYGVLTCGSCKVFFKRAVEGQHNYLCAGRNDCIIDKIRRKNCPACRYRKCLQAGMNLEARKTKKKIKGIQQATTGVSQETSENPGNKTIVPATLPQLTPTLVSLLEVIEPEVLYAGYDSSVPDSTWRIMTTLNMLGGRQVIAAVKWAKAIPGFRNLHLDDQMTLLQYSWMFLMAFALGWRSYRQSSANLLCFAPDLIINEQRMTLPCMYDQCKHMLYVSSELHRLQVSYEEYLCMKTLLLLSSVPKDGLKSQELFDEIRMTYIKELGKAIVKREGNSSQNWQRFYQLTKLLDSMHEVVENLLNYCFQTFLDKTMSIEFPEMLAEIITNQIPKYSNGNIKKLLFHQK
Chain of Nuclear receptor subfamily 1 group I member 2 (Homo sapiens) (O75469 whole entry, looked up): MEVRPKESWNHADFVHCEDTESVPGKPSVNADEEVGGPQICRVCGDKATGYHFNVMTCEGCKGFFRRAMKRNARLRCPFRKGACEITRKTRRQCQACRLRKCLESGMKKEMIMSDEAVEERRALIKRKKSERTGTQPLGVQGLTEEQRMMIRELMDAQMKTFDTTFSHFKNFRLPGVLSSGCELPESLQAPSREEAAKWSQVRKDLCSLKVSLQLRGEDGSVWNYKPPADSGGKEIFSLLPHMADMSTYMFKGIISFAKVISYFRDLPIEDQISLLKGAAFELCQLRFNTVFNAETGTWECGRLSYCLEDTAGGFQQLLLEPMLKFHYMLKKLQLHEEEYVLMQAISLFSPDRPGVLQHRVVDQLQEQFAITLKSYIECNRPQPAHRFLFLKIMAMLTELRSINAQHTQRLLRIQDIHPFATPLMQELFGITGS

As a reminder, the AC50 is the midpoint of the concentration-response curve, whichever way the signal moves. As for `CN(C)C(=O)C1(N2CCCCC2)CCN(CC[C@@]2(c3ccc(Cl)c(Cl)c3)CN(C(=O)c3ccccc3)CCO2)CC1`, the outcome with PGR (gene 5241) was inactive. Further, the half-maximal activity concentration (AC50) in [1] is 3.41 µM (active); in assay [2] it was 6.54 µM (active); in [3], 36 µM (active); in assay [4], 13.5 µM (active); in assay [5], 2.76 µM (active); in assay [6], 2.33 µM (active). Also, the results for the AC50 in assay [7], in assay [8] and in assay [9] were 0.203 µM (active), 16.8 µM (active) and 14.8 µM (active), respectively.

As to `CCCC(=O)OCCC(C)C`, the AC50 with PGR (gene 5241) was 17.2 µM (active). Also, the result in assay [8] and in assay [10] was inactive.

Regarding `CC[C@@H]1C[C@H](N(Cc2cc(C(F)(F)F)cc(C(F)(F)F)c2)C(C)=O)c2cc(C(F)(F)F)ccc2N1C(=O)OC(C)C`, the molecule was called inactive (with PGR (gene 5241); in assay [11]; in assay [1]; in assay [12]; in assay [8]; in assay [9]).

With `O=CCCCC=O`, the molecule was classed as inactive in assay [13], in assay [14], in assay [15], in assay [8] and in assay [9]. Further, the concentration at half-maximal activity (AC50) in assay [10] was 40.2 µM (active).

As for `CCCCCCCCCCCCO`, the result (with PGR (gene 5241); in assay [12]; in assay [8]; in assay [9]; in assay [10]) was inactive.

As to `COCC(C)OCC(C)OCC(C)O` (configuration not stated), the outcome (with PGR (gene 5241); in assay [12]; in assay [8]; in assay [9]) was inactive.

On to `OC12N=C(c3ccccc3)SC1Cc1cc(Cl)ccc12` (configuration not stated), for which the outcome in assay [13], in assay [12], in assay [8] and in assay [9] was inactive. The concentration at half-maximal activity (AC50) in assay [10] was 71.7 µM (active).

As to `Cc1c2ccccc2c(C)c2c1ccc1ccccc12`, the molecule was classed as inactive in assay [13], in [15], in assay [12], in [8] and in assay [9]. Also, the AC50 was 15.6 µM (active) with PGR (gene 5241), 15.3 µM (active) in [1] and 14.3 µM (active) in [10].

For the molecule `CCCCOC(=O)c1ccc(O)cc1`, the molecule was classed as inactive (in [13]; with PGR (gene 5241); in assay [1]; in assay [14]; in assay [16]; in assay [15]). Moreover, the AC50 in assay [2] was 25 µM (active); in [6] it was 13.9 µM (active); in assay [12], 4.49 µM (active) and 5.81 µM (active) and 6.38 µM (active); in assay [10], 50 µM (active) and 31 µM (active).
